Measurements as given in the supplement of paper PMC10849652.
About 8,800 targets were measured; listed, in parts, are those with a hit and a random draw of the rest. About 0.5% of all pairs of compound and target were hits.

Compound: CN1CC[C@H](c2c(O)cc(O)c3c(=O)cc(-c4ccccc4Cl)oc23)[C@H](O)C1 [alvocidib]
Assay: log2 fold change, soluble protein after heating vs DMSO (PISA); higher = thermal stabilisation; K562 lysate, 10 uM; active = over 0.2 and 3.5 SD of the protein, either way, in both replicates (recomputed)
Outline: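 Pellets of K562 cells were dounce-homogenised in PBS pH 7.4 with 1 mM MgCl2, and the crude extract was held at 1 mg/mL protein for a 30 min treatment with 10 μM compound. Aliquots were heated for 3 min over 48°C-58°C and pooled before NP-40 was added to 0.5% at 4°C. The supernatant from 21,000xg for 90 min was quantified by TMTpro 16plex LC-MS/MS with channel sums equalised. Values are reported from duplicates as log-two fold change in thermal stability relative to solvent controls.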

Chain of UniProt P17707 (P17707 whole entry, looked up): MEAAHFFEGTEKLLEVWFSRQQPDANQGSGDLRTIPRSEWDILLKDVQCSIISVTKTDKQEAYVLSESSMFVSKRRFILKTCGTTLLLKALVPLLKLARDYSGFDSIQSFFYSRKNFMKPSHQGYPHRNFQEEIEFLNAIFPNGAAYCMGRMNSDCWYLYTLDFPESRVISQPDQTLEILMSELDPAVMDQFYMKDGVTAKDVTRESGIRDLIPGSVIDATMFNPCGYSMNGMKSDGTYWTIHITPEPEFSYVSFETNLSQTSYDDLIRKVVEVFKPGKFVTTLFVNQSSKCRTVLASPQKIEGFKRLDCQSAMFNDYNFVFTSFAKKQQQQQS
Chain of UniProt P53396 (P53396 whole entry, looked up): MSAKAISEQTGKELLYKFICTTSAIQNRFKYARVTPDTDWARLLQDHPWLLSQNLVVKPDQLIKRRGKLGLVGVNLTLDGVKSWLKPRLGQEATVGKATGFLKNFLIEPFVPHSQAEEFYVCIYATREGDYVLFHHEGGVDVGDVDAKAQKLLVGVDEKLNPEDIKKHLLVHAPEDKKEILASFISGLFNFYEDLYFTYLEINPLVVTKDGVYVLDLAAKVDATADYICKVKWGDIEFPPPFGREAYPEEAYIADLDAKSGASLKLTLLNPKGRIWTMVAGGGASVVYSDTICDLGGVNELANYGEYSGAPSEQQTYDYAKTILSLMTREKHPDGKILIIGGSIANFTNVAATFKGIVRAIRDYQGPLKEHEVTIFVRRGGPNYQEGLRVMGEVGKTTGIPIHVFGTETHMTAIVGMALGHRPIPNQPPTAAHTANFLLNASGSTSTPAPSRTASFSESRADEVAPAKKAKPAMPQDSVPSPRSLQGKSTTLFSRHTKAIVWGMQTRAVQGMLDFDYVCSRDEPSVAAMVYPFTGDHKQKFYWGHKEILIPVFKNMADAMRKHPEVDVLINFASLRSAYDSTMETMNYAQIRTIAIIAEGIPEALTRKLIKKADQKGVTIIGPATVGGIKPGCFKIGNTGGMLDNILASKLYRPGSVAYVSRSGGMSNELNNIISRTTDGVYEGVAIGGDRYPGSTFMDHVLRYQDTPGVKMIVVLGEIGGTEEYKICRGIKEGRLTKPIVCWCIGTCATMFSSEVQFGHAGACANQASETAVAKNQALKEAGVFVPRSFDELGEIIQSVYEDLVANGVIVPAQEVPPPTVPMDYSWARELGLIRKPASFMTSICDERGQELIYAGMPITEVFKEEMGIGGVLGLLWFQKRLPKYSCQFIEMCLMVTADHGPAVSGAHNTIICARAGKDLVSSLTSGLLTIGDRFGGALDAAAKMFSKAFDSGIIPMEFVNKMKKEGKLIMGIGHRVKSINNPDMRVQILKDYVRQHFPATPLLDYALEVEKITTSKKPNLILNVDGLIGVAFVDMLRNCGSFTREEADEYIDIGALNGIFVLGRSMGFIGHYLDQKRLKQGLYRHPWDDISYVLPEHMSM
Chain of UniProt P52895 (P52895 whole entry, looked up): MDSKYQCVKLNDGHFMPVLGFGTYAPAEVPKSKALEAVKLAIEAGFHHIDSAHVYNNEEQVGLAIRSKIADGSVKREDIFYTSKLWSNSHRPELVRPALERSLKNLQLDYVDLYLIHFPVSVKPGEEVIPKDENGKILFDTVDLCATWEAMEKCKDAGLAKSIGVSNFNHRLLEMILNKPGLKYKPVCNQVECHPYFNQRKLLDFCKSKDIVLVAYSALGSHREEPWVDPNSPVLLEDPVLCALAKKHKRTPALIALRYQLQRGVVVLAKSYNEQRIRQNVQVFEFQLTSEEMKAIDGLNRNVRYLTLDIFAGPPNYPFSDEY
Chain of UniProt P28288 (P28288 whole entry, looked up): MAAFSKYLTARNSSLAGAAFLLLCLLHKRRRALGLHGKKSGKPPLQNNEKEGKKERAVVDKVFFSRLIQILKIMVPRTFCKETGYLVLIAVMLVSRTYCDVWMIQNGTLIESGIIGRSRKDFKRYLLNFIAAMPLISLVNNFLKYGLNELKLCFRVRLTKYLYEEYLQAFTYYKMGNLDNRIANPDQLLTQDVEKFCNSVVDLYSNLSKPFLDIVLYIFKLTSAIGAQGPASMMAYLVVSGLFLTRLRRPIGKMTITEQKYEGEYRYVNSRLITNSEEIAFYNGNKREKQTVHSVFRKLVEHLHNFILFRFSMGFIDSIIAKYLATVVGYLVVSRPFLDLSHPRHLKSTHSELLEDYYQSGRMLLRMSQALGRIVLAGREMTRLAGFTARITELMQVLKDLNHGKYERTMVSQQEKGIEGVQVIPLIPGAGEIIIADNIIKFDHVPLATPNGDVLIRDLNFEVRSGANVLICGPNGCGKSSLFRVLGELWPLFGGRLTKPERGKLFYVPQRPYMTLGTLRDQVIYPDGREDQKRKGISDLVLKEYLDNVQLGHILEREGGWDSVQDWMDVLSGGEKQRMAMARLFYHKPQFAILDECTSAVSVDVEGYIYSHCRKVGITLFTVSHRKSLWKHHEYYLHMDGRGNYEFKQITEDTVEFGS
Chain of UniProt Q9H1I8 (Q9H1I8 whole entry, looked up): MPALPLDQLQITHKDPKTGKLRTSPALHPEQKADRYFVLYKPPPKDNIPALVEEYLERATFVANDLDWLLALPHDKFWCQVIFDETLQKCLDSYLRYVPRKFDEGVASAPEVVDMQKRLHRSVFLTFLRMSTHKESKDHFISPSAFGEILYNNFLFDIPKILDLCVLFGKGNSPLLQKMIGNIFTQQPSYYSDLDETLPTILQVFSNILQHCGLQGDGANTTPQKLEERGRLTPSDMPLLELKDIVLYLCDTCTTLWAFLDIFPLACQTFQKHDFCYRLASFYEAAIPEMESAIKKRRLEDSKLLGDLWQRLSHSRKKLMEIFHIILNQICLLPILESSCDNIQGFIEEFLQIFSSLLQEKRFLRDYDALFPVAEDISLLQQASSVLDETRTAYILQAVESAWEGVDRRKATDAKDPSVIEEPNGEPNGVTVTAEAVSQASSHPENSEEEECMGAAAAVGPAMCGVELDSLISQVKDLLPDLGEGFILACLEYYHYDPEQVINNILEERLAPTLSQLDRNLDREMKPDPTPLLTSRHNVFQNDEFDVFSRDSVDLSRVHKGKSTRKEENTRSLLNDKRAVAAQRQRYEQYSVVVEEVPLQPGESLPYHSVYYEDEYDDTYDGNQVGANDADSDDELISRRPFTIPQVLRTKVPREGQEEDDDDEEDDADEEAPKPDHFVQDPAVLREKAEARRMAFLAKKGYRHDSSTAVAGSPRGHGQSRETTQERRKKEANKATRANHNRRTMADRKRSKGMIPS
Chain of UniProt P39687 (P39687 whole entry, looked up): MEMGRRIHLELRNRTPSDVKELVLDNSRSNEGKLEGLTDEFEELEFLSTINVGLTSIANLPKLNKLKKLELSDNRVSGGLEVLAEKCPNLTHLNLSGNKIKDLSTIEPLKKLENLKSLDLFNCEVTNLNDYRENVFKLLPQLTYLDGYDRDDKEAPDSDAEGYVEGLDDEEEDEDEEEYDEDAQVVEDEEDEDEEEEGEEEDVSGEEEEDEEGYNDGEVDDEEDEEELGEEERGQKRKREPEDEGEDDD
Chain of UniProt O14727 (O14727 whole entry, looked up): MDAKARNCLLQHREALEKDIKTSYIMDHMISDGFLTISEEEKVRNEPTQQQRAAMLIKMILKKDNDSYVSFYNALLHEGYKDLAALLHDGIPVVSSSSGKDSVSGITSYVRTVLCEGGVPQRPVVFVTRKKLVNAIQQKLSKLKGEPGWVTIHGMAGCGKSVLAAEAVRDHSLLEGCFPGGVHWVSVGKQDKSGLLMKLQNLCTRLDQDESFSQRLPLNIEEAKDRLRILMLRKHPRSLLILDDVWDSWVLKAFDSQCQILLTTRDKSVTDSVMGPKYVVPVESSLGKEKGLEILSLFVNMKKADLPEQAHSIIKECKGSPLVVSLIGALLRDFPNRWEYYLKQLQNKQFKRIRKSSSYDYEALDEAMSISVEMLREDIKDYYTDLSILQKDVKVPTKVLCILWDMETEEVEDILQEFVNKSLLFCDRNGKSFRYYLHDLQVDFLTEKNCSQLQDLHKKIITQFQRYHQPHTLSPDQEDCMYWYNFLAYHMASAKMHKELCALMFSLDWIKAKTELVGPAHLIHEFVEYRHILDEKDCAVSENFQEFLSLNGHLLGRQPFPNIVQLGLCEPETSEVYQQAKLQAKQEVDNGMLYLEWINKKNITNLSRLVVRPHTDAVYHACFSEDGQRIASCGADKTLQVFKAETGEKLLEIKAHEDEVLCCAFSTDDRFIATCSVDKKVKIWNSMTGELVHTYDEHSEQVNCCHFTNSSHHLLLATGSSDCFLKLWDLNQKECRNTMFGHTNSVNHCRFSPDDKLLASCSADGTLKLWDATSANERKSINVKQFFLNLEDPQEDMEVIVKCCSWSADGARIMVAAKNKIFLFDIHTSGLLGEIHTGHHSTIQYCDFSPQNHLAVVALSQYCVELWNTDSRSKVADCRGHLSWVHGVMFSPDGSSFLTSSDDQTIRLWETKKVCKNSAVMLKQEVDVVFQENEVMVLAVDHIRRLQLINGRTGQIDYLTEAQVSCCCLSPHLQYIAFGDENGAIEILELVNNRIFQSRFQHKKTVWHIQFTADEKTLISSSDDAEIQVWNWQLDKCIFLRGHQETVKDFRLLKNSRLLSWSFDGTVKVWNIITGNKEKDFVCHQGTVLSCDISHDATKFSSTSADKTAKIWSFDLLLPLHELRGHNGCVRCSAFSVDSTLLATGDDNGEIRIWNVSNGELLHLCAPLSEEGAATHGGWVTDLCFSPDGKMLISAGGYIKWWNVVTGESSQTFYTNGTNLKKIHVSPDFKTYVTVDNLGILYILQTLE
Chain of UniProt P40616 (P40616 whole entry, looked up): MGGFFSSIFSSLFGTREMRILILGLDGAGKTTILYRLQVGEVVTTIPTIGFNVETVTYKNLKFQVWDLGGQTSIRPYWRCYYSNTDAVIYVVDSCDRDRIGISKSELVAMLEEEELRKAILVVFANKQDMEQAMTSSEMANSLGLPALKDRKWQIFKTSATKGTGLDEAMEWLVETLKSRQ

log2 fold change, inactive:
APAF1 (UniProt O14727) -0.006
ASCC2 (UniProt Q9H1I8) -0.009
AP1G2 (UniProt O75843) 0.04
ANLN (UniProt Q9NQW6) -0.037
ABCD3 (UniProt P28288) -0.064
ACLY (UniProt P53396) 0.022
AKT2 (UniProt P31751) 0.001
AIMP2 (UniProt Q13155) 0.037
ACIN1 isoform 5 (UniProt Q9UKV3) -0.038
ANP32E (UniProt Q9BTT0) 0
ACADS (UniProt P16219) -0.011
ANXA2 isoform 2 (UniProt P07355) 0.012
AMDHD2 isoform 3 (UniProt Q9Y303) -0.016
ACSL4 (UniProt O60488) 0.023
AKR1C3 (UniProt P42330) 0.026
ANP32A (UniProt P39687) -0.039
AFF4 (UniProt Q9UHB7) -0.235
ARL1 (UniProt P40616) -0.017
ARHGAP25 isoform 4 (UniProt P42331) -0.032
AK4 (UniProt P27144) 0.025
AIFM2 (UniProt Q9BRQ8) -0.032
AK1 (UniProt P00568) 0.154
ABI1 isoform 9 (UniProt Q8IZP0) -0.096
APOB (UniProt P04114) -0.078
AKR1B1 (UniProt P15121) 0.033
AGTPBP1 (UniProt Q9UPW5) 0.034
ABCF2 isoform 2 (UniProt Q9UG63) 0.004
ARFGAP1 (UniProt Q8N6T3) -0.001
AMD1 (UniProt P17707) -0.039
AGPAT1 (UniProt Q99943) -0.002
ASB6 (UniProt Q9NWX5) 0.097
AGL (UniProt P35573) 0.046
ALDH5A1 isoform 2 (UniProt P51649) 0.063
AKR1C2 (UniProt P52895) -0.06
ALG8 (UniProt Q9BVK2) 0.004
ARMC6 (UniProt Q6NXE6) 0
